# BoNT-F LC inh = BoNT/F light chain protease inhibitors, primary screen, biochemical, flow cytometry, MLPCN library; 360,000 compounds, 0.22% hits; AID 588497, 2011; Multiplex microsphere protease cleavage assay; Botulinum neurotoxin type F light chain protease (Clostridium botulinum); inhibition, % at 10 µM; in the data active means inhibition above about 35%, passing the limit was not always enough; inconclusive means no clear call, values can overlap the other calls; further: plate controls were buffer without enzyme for full effect and enzyme alone for no effect
# BoNT A protease = BoNT/A light chain protease inhibitors, primary screen, biochemical, flow cytometry, MLPCN library | AID 588499, 2011 | inhibition, % at 10 µM | 360,000 compounds, 0.17% hits | Botulinum neurotoxin type A light chain protease (Clostridium botulinum A str. ATCC 3502) | multiplex microsphere protease substrate cleavage; further: plate controls were buffer without enzyme for full effect and enzyme alone for no effect
# Anthrax LF prot = Bacillus anthracis LF protease inhibitors, primary screen, biochemical, multiplex microsphere, MLPCN library; Lethal factor (Bacillus anthracis), P15917; inhibition, % at 10 µM; multiplex microsphere protease cleavage assay; 360,000 compounds, 0.12% hits; further: plate controls were buffer without enzyme for full effect and enzyme alone for no effect
# Target sequence (P15917 whole entry, looked up): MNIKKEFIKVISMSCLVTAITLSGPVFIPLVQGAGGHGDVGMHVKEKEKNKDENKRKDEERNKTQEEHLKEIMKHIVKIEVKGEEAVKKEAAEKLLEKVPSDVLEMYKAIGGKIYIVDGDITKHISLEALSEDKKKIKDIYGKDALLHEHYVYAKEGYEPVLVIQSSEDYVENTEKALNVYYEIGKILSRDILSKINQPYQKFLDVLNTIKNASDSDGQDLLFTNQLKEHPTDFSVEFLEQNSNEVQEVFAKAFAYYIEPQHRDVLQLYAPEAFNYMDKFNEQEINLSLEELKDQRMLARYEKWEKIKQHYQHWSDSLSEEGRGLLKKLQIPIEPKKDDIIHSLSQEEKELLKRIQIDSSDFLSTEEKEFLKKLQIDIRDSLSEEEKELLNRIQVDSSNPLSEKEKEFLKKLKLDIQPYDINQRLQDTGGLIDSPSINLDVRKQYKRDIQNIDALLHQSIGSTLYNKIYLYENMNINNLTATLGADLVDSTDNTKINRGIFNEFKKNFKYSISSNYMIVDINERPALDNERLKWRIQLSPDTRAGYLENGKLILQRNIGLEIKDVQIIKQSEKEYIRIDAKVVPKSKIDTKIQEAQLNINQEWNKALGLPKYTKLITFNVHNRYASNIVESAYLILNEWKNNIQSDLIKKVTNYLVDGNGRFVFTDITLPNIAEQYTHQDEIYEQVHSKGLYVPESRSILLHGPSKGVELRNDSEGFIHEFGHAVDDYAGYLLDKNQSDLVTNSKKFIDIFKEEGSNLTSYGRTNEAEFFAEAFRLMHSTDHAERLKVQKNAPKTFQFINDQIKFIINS
# Bead autofluor = compound fluorescence in toxin protease inhibitor counterscreen; compound autofluorescence counterscreen, microsphere flow cytometry; stronger effect = higher value; fluorescence intensity (concentration not given with the values); 360,000 compounds, 3.1% hits; in the data active means fluorescence intensity above about 16000; inconclusive means no clear call, values can overlap the other calls
# * hit, by the source's call; ? = inconclusive; + = active, no number. Shown are actives, neighbours in structure and some others; about 3.5% of the full set was active somewhere. Unless noted, no stated cut-off is given here; in the data, active means inhibition above about 30%; inconclusive means no clear call, values can overlap the other calls; inactive means below that.
SMILES,BoNT-F LC inh,BoNT A protease,Anthrax LF prot,Bead autofluor
COc1cc(SC)ccc1C(=O)N1CCN(c2ccccc2OC)CC1,-1,0,3,4787
Cc1ccc(S(=O)(=O)N(CC(O)CN2CCCCC2)c2ccccc2)cc1 (stereo not drawn),-12,0,-2,5832
Cc1ccc(CN(CC(=O)NCCc2ccccc2)C(=O)CCCC(=O)Nc2cc(C)on2)cc1,0,0,0,17240*
CCSc1ncc(Cl)c(C(=O)Nc2ccccc2C)n1,6,0,8,4089
CCCCCOC(=O)C1C(c2ccccc2)C(C(=O)O)C1c1ccccc1 (stereo not drawn),-1,0,2,2668
CCN1C(=O)C(Cc2nc3ccccc3c(=O)n2-c2ccccc2)c2ccccc21 (stereo not drawn),4,?,-2,19070*
Cc1nn(C)c(C)c1/C=N/NC(=O)C(C)(C)Oc1ccc(Cl)cc1,-2,?,-5,24501*
COc1ccc(C(=O)Nc2ccc(C)cn2)c(OC)c1,-6,-4,-2,21063*
Cc1ccc(NC(=O)c2cccc(N3C(=O)C4C5CCC(C5)C4C3=O)c2)c(C)c1 (stereo not drawn),1,0,0,2470
CN1CCN(C(=O)OCCOCCOC(=O)N2CCN(C)CC2)CC1,2,-1,-5,4040
C=CCSc1[nH]c(=O)cc(C)c1C(N)=O,4,2,-2,19287*
CCOC(=O)c1cnc(SC2CC(=O)N(c3ccc(C)cc3)C2=O)nc1N (stereo not drawn),-5,-2,0,24081*
O=C(Nc1ccc2c(c1)OCCO2)C1CCN(S(=O)(=O)c2cccs2)CC1,-3,?,2,23275*
CC(C)[C@@H](CO)N(C)S(=O)(=O)c1ccccc1Br,-1,0,-7,3896
O=S(=O)(c1ccc(SCCO)nc1)N1CCOCC1,-8,-3,-5,9493
O=C(Nc1ccc(C(=O)N2CCCCC2)cc1)Nc1cccc(Cl)c1,6,-1,1,6205
CCOc1ccccc1NC(=O)c1cc2ccccc2oc1=O,40*,4,10,3036
CSC(=NC#N)N1CCN(c2ccccc2)CC1,-4,?,1,20884*
COc1ccc2cc(C(C)C(=O)N3CCC(C(N)=O)CC3)ccc2c1 (stereo not drawn),8,1,1,2934
O=C1CC(c2ccccc2)CN1C(=O)c1cccnc1 (stereo not drawn),1,0,-3,4483
COc1ccc(Cl)cc1N/C(N)=N/c1nc(CSc2ccc(C)cc2)cc(=O)[nH]1,-2,1,-1,23248*
CC(C)C[C@H](NC(=O)[C@@H]1Cc2c([nH]c3ccccc23)C2c3ccccc3C(=O)N21)C(=O)N1CCC[C@@H]1C(=O)O (stereo partly drawn),-1,0,-4,5449
Cc1cccc(C(=O)Nc2cccc3cccnc23)c1,-5,0,8,3902
Cc1cc(C)n2nc(S(=O)(=O)N(CC(C)C)CC(C)C)nc2n1,-9,-2,-1,5107
COc1ccc(C2C(C(=O)N3CCOCC3)=C(C)NC3=C2C(=O)CC(C)(C)C3)cc1O (stereo not drawn),-4,-1,-2,23700*
SMILES,BoNT-F LC inh,BoNT A protease,Anthrax LF prot,Bead autofluor
CCS(=O)(=O)NCc1ccc2c(c1)cc(C)n2C,-116,10,-72,4442
Cc1ccc(C(=O)Oc2coc(CSc3nnc(NC(=O)C4CC4)s3)cc2=O)cc1C,-7,34*,0,1984
Cc1sc2ncn(CC(=O)NCc3ccccc3)c(=O)c2c1C,-8,0,-5,4005
Cc1cc(C(=O)N2CCN(c3ncccn3)CC2)c(C)o1,-3,-4,-1,21168*
COc1ccc(N2CCN(S(=O)(=O)c3ccc(Cl)c(C(F)(F)F)c3)CC2)cc1,6,0,-10,9321
Cc1ccccc1OCCN=Cc1c(O)n(C)c(=O)n(C)c1=O,3,2,1,22922*
CCCCn1nnnc1NCc1cc(OC)c(OC)cc1OC,0,0,0,16650*
CCN(c1cccc(C)c1)S(=O)(=O)c1cccc(C(=O)O)c1,0,2,0,23200*
O=C(Nc1ccc(Cl)c(S(=O)(=O)N2CCOCC2)c1)c1ccc(Cl)nc1,5,0,-4,?
NS(=O)(=O)c1cccc(NC(=O)CSc2nnc(C3CC3)n2-c2ccccc2)c1,-1,0,3,4341
Cc1ccc(C=Nc2cc([N+](=O)[O-])ccc2C)s1,-3,0,0,1981
CCCSc1nc2sc3c(c2c(=O)[nH]1)CCN(Cc1ccccc1)C3,?,32*,24,8728
CCCN1CCN(C(=O)Nc2ccc(C(=O)OCC)cc2)CC1,-1,0,-2,20252*
Cc1csc(N/N=C/c2ccc(O)c([N+](=O)[O-])c2)n1,-5,0,-5,22477*
O=C(Nc1ccon1)c1cc2ccccc2oc1=O,-2,-1,-2,20901*
CC(C)[C@H](N)c1nnc(SCC(=O)c2ccc(Cl)cc2)o1,-9,-1,-6,8019
COc1ccc(C(=O)NN2CCCCC2)cc1OC,2,?,2,22220*
COc1cccc(C(=O)NCCN2CCN(c3ccccc3)CC2)c1,?,2,-2,3093
CCOc1ccc(NC(=O)Nc2cc(C)ccc2F)cc1,2,1,-5,16132*
Cc1ccc(OCCn2cc(/C(N)=N/O)c3ccccc32)cc1C,-15,-1,-4,17016*
O=c1[nH]cnc2c1ncn2C1CCC(CO)O1 (stereo not drawn),-2,0,-6,6308
Cc1ccccc1C(=O)NC1CCN(CC(=O)Nc2nccs2)CC1,0,?,-1,20345*
CC(C)[C@H](NS(=O)(=O)c1ccccc1F)C(=O)NC1CCCCC1,6,0,2,2831
Cc1ccc(C(=O)O)cc1S(=O)(=O)N1CCOCC1,-3,-2,-1,16552*
O=S1(=O)N[C@@H](Cc2ccccc2)COc2cc(N3CCSCC3)ccc21,-4,0,-5,5249
SMILES,BoNT-F LC inh,BoNT A protease,Anthrax LF prot,Bead autofluor
COc1ccc(C2=Nn3c(nnc3-c3ccncc3)SC2)cc1OC,2,4,-10,14717
CCNC(=O)C1(C)CCN(Cc2noc(-c3c(C)noc3C)n2)C1 (stereo not drawn),3,0,7,2860
O=C(Nc1cccc(C(=O)Nc2cccc(Br)c2)c1)c1ccccc1,1,1,9,3493
O=C(NC(=S)Nc1ccccc1)C1CCCCC1,3,3,0,5009
O=C(O)Cn1nnnc1-c1ccc(F)cc1,4,3,-2,21941*
Cc1ccc(NS(=O)(=O)c2ccc(CCC(=O)NC3CC3)cc2)cc1,2,1,-2,23092*
CCN1c2ccccc2NC2C1C(C(C)=O)C(=O)N2c1ccc(Cl)cc1 (stereo not drawn),4,20,9,19587*
COc1cccc(-c2ccc3nccn3c2)c1,-1,2,5,3988
O=C(N/N=C/c1ccncc1)c1cccs1,-19,-3,24,3837
